Compounds with a hit are over-represented: about 1.3% of the library has one in this group of screens.
Mtb bLac sens: beta-lactam sensitization of Mtb H37Rv; M. tuberculosis H37Rv growth with meropenem, percent inhibition; inhibition, % at 25 µM; 330,000 tested, 0.27% active; AID 434955; call rule not given here;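 further: growth measured after seven days incubation then overnight dye step; 0% = bacteria only wells and 100% = bacteria with antibiotic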
RN4220 kill: kills Staphylococcus aureus RN4220. AID 1259311. 330,000 tested, 0.33% active. inhibition, % (no concentration beside the values). S. aureus RN4220 growth, OD600, 16 h; in the data active means inhibition above about 85%;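 further: plate controls were untreated cells for no effect and reference antibiotic for full effect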
CCHFV vOTU inh: CCHFV vOTU protease inhibition | Pep-AMC fluorescence | inhibition, % at 11.5 µM | 370,000 tested, 0.55% active | AID 651958; in the data active means inhibition above about 30%; further: 0% = vehicle wells with enzyme and 100% = no enzyme wells
SARS 3CLpro inh: SARS-CoV 3CLpro protease inhibition; P0C6X7; recombinant SARS-CoV 3CLpro, quenched FRET peptide cleavage; inhibition, % at 6 µM; 290,000 tested, 0.14% active; in the data active means inhibition above about 12%
MazF activator: increases E. coli MazEF RNase cleavage of RNA. P0AE70. FAM/BHQ RNA-DNA oligo cleavage fluorescence, 5 h. activation, % at 20 µM. 350,000 tested, 0.32% active; in the data active means activation above about 50%
Target sequence (P0AE70 whole entry, looked up): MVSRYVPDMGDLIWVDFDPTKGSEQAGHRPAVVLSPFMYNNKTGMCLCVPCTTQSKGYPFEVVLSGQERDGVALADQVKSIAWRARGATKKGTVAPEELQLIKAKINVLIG
ugtP null kill: growth inhibition of S. aureus ugtP deletion strain; 330,000 tested, 0.54% active; growth inhibition, % (no concentration beside the values); AID 1259309; S. aureus RN4220 ugtP deletion, OD600 growth, 16 h; in the data active means growth inhibition above about 68%;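 further: plate controls were untreated wells for no effect and antibiotic for full effect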
Active calls of the source: *; / = not tested or not shown; + = active, no number.

SMILES	Mtb bLac sens	RN4220 kill	CCHFV vOTU inh	SARS 3CLpro inh	MazF activator	ugtP null kill
CCCN1C(=O)/C(=C/c2c(NCCCOC(C)C)nc3c(C)cccn3c2=O)SC1=S	-6	14	/	-1	436*	14
Cc1ccc(Nc2cc(C)nn2-c2nc(C)cc(=O)[nH]2)cc1	92	98*	/	1	-4	99*
CC(C)OC(=O)c1c2c(n3ccccc13)C(=O)c1ccccc1C2=O	98	-2	-12	2	175*	11
CCCn1c(=O)c(C(=O)NNC(=O)c2ccc(Cl)cc2Cl)c(O)c2ccccc21	0	30	-4	7	-1	3
Cc1cccc(C(=O)NN=Cc2cc(Br)c(Br)o2)c1	/	-1	/	/	/	-18
CC(C)(C)OC(=O)CC1CC=CCC(CC(=O)NC(CO)Cc2ccccc2)C(=O)NC(Cc2ccccc2)COC1=O (configuration not stated)	/	3	/	/	/	-2
Cc1ccc2c(c1)c1nc3ccccc3nc1n2C	34	-4	2	-2	222*	15
Cc1ccc(O)c(N=NC2=C(O)CC(C)(C)CC2=O)c1	19	6	8	-2	-4	-2
CN1c2ccsc2C(=NNc2ccccc2)CS1(=O)=O	/	83	/	/	/	96*
Cc1cccc(NC(=O)/C(=C\c2cccs2)NC(=O)c2ccccc2)c1	-4	-7	/	-3	59*	-11
Oc1c(C(c2ccccc2)N2CCOCC2)ccc2ccccc12 (configuration not stated)	/	25	12	/	-26	87*
Cc1ccnc(N/C=C(/NC(=O)c2ccccc2)C(=O)NN=Cc2ccc(Cl)cc2)n1	/	7	/	/	/	-6
CCC[C@@H](CN1CCC[C@H]1CN1C(N)=NC[C@H]1CC(C)C)N1C[C@@H](Cc2ccccc2)N(CCc2ccc(Cl)c(Cl)c2)C1=N	100	100*	6	/	-20	100*
CCOc1cnn(-c2cc(Oc3ccc(C)cc3)ncn2)c(=O)c1Cl	-11	5	-10	-1	7	-1
CCOc1ccc(N2C(=O)Nc3ccccc3C2(O)C(=O)NCc2ccc(C)cc2)cc1 (configuration not stated)	-3	100	-10	0	1	+
COc1cccc(C=NNc2ccc(C(=O)O)cc2)c1O	/	2	/	/	/	-1
CCCCNc1nc(CC)c2c(c1C#N)CCCC2	-4	0	-2	-1	2	81*
Oc1ccc(Cl)cc1C1=NNC(c2cccs2)C1 (configuration not stated)	-5	96*	-13	-2	6	99*
CCN1C(=O)C2C(C1=O)C(c1cccc(OC)c1)N1C(=O)c3ccccc3NC(=O)C21 (configuration not stated)	/	1	/	/	/	2
O=Cc1ccc(Oc2cc(-c3ccccc3)nc(-c3ccccc3)n2)cc1	9	69	12	3	-4	100*
CCOC(=O)c1nn(-c2ccc(F)cc2)c2c1CCC2=Cc1ccccc1	/	8	/	/	/	-16
CC(C)(C)c1ccc2c(c1)OC(C(=O)NN=Cc1ccc([N+](=O)[O-])o1)CO2 (configuration not stated)	/	100*	/	/	/	100*
Cc1nc2ccccc2c(=O)n1N=Cc1ccccc1	/	5	/	/	/	9
N#CC(=NNc1cccc(C(F)(F)F)c1)C(=O)c1ccsc1	/	100*	/	/	/	97*
CCn1c(SCC(=O)NN=Cc2c[nH]c3ccccc23)nnc1-c1ccc(Cl)cc1	/	0	/	/	/	-3
SMILES	Mtb bLac sens	RN4220 kill	CCHFV vOTU inh	SARS 3CLpro inh	MazF activator	ugtP null kill
O=C(Cc1ccccc1)N/N=C/c1ccc(-c2ccc([N+](=O)[O-])cc2)o1	2	/	-7	4	348*	/
O=C(NN=Cc1ccc(N2CCOCC2)cc1)c1cccs1	/	3	/	/	/	13
Cc1ccc(S(=O)(=O)NN)c(C)c1N1CCCC1=O	-6	-1	-11	6	165*	-1
CC(=NNC(=S)NC1CCCCC1)c1cccc(Br)c1	/	4	/	/	/	-9
Cc1ccc(Cl)c2c(N=Nc3ccccc3)c(O)[nH]c12	1	0	-2	1	+	3
Cc1c(CCC(=O)O)c(=O)oc2c(C)c3occ(-c4ccc(Cl)cc4)c3cc12	60	96*	-3	3	-24	101*
CCCCN1/C(=C/c2ccc3ccccc3[n+]2CC)Sc2ccccc21	/	/	/	-8	-92	/
CCN1/C(=C/c2ccc3cc(C)ccc3[n+]2C)Sc2ccc3sccc3c21	/	99*	7	-26	2	100*
CN(C)c1nc(NN=Cc2ccccc2O)nc(Nc2ccc(F)cc2)n1	/	100*	/	/	/	100*
CCCCCC=CCC(O)C=Cc1cccc(CC(O)CCCCO)n1 (configuration not stated)	/	13	/	/	/	-8
COc1cccc(NC(=O)COC(=O)Cc2ccccc2[N+](=O)[O-])c1	7	4	5	4	-1	4
COc1ccc(C2c3ccc4ccccc4c3Oc3ncn(CCCN(C)C)c(=N)c32)cc1 (configuration not stated)	99	/	-3	-12	50*	/
O=C1OC(CN(Cc2ccccc2)Cc2ccccc2)CN1N=Cc1ccc([N+](=O)[O-])o1 (configuration not stated)	/	80	29	/	-6	100*
Cc1ccc(C=NNC(=O)Cc2cccs2)o1	/	4	/	/	/	1
Fc1cccc(CCN2C(=S)NCC2Cc2ccccc2)c1 (configuration not stated)	/	5	/	/	/	8
Cc1oc2c(c1C(=O)c1ccccc1)C(=O)C(=O)c1ccccc1-2	14	100*	23	-1	11	94*
O=C1CCCC(=NNC(=O)NC2CCCCC2)C1	/	10	/	/	/	2
CON=CCC(=O)c1ccc(-c2ccccc2)cc1	/	32	/	/	/	101*
COc1c2c(cc(O)c1C(C)=O)OC(C)(C)C=C2	/	8	5	/	-11	17
Cc1ccc(C(C)C)c(OCc2ccc(C(=O)NN=Cc3ccc(O)c(O)c3)cc2)c1	/	58	/	/	/	100*
Oc1nc(Nc2cccc(Cl)c2)sc1/C=C1\C=Nc2ccccc21	94	100*	1	5	2	100*
CCCNC(=O)Cn1c(=O)/c(=C/c2ccc(-c3cccc([N+](=O)[O-])c3)o2)s/c1=C\C(=O)C(C)(C)C	/	16	2	/	54*	2

Screens: PubChem BioAssay, several laboratories
